The full ranking holds about 68,000 sequences; the median of “fluorescence intensity (a.u.)” is about 9,100, and the highest 2% start at about 16,000. Many of the other results were omitted from the sample, so the highest values are more common in it than they were.
Each sequence was assayed against OsWRKY34 (Oryza sativa, UniProt Q0JBA9 1-250) (assay: protein-binding microarray (RPBM); PBS, 2% BSA, 51.3 ng/ul salmon testes DNA, 50 uM zinc acetate, 200 nM TF, 25 C, 1 h; high values mean tight binding). Details: protein: recombinant; tags: N-terminal polyhistidine and DsRed monomer fusion (pET32a); label: CyDye5-dUTP incorporated in the synthesized complementary strand; 3' TTTTT single-stranded linker to array surface; dsDNA, one strand shown.
OsWRKY34, sequence (Q0JBA9 entry or part of it): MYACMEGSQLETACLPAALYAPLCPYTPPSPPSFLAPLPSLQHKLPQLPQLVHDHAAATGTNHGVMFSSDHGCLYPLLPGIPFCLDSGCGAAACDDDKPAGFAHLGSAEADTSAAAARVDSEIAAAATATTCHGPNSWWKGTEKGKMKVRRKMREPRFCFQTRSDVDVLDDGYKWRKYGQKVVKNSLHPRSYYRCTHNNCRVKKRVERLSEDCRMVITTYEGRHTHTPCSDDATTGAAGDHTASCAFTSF
Summary of the method: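 Using Ni–NTA, transcription factors fused N-terminally to polyhistidine and DsRed were purified after expression in E. coli BL21-CodonPlus. These were incubated at 200 nM with a blocked, double-stranded custom Agilent array for 1 h at 25 °C in a buffer containing 50 µM zinc acetate, and the array was washed. The binding signal is per-feature fluorescence intensity (arbitrary units) on an Axon 4000B scanner.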

Which binding signal does the source give for “GTTGACGGGGTTTGTGAGGTGTGGCGGTGACTTGGAAAGACGGAGTCACCTAGTGCAG” here?
The binding signal was 10100 fluorescence intensity (a.u.).

For “AGTTTCAGTAGCCTCGCCGATCGACTTGCCACACCGCCGTCGGAGTCACCTAGTGCAG”, which binding signal is on record?
The binding signal was 9260 fluorescence intensity (a.u.).

With “GGCACGGTTTGAACGCATTACCCATTCCCCGTTTGACTTCCGGAGTCACCTAGTGCAG” as the sequence, how does the binding signal read?
Its binding signal is 12800 fluorescence intensity (a.u.).

How did the binding signal turn out when “CTTCCCTAAATGTTTGACACCGTTGACTTTTTAAAATATACGGAGTCACCTAGTGCAG” was run?
The binding signal was 10500 fluorescence intensity (a.u.).

For “ATATATATATATATATATATATGTGTGTGTGTGTGTGTCCCGGAGTCACCTAGTGCAG”, which binding signal is on record?
Its binding signal is 14500 fluorescence intensity (a.u.).

“TTTGGGTTGTGCTTAGGTTTCCTTCTCGGGCTTTGTTGTACGGAGTCACCTAGTGCAG” was tested. Which binding signal did it give?
The binding signal was 18700 fluorescence intensity (a.u.).

With “TCCTCTCTGTCTTCTGTCTTCTCTTCTTCTTCCTCACCAACGGAGTCACCTAGTGCAG” as the sequence, how does the binding signal read?
The binding signal was 11600 fluorescence intensity (a.u.).

For “GCCTCGCCCTCGCGTCGTCACCTCTCGCCATGGCCCACTACGGAGTCACCTAGTGCAG”, which binding signal is on record?
The binding signal was 9950 fluorescence intensity (a.u.).

With “CTTTCGCGTTTTCCTTGGGTTTGACAATGGGCTACATTGCCGGAGTCACCTAGTGCAG” as the sequence, how does the binding signal read?
Its binding signal is 9400 fluorescence intensity (a.u.).

“AATCTGTTTTTTGCTTTTTTGCCCTTTTCACGGTTTTTCCCGGAGTCACCTAGTGCAG” was tested. Which binding signal did it give?
Its binding signal is 10800 fluorescence intensity (a.u.).

“GTGTCTTGTACATGTCTTCGTTTCTTCCTTTCTCATTTCACGGAGTCACCTAGTGCAG” was tested. Which binding signal did it give?
The binding signal was 10900 fluorescence intensity (a.u.).

Which binding signal does the source give for “CGTCTCGTTTCTCATCTCAAAATTTCGCGCCTCGTCGCCGCGGAGTCACCTAGTGCAG” here?
The binding signal was 8640 fluorescence intensity (a.u.).

How did the binding signal turn out when “ACACATAAACTTCTAACTTTTCCGTCACATCGTTCCAATTCGGAGTCACCTAGTGCAG” was run?
The binding signal was 8380 fluorescence intensity (a.u.).

Which binding signal does the source give for “TGTTAGTATTAGGGTGCTTTTGGGTTTGGGGTTTCTGCCACGGAGTCACCTAGTGCAG” here?
Its binding signal is 24200 fluorescence intensity (a.u.).

“GTGAGGGTGTGGTTACAGTGGGTTGGTTTTTTTTCTCCCCCGGAGTCACCTAGTGCAG” was tested. Which binding signal did it give?
The binding signal was 11800 fluorescence intensity (a.u.).

How did the binding signal turn out when “ACTTCCGATGCGTAATAAGGCTTTAGTCCCACAACTGACGCGGAGTCACCTAGTGCAG” was run?
The binding signal was 8630 fluorescence intensity (a.u.).

“GCAGCCCTCAATTTCTATGGCGATCGCCTCTGCTTCGTCGCGGAGTCACCTAGTGCAG” was tested. Which binding signal did it give?
The binding signal was 8440 fluorescence intensity (a.u.).

For “GGAGGGGCGGTGGCCGCCGGCGGCCCGCGCGGCGGGAGCGCGGAGTCACCTAGTGCAG”, which binding signal is on record?
Its binding signal is 9240 fluorescence intensity (a.u.).

Which binding signal does the source give for “CATTACCGCCACCTTCGATGCCGCCGCCTGCCGCTACCCGCGGAGTCACCTAGTGCAG” here?
The binding signal was 8580 fluorescence intensity (a.u.).

With “GCCTCTGCCAGCCGACGGCCGTTCGGCCCTCCGCGCACGCCGGAGTCACCTAGTGCAG” as the sequence, how does the binding signal read?
Its binding signal is 8320 fluorescence intensity (a.u.).

How did the binding signal turn out when “GAGGAGAGAGAGAGAGAGTGGTGGTGGTGGTGGTGAGATGCGGAGTCACCTAGTGCAG” was run?
Its binding signal is 8460 fluorescence intensity (a.u.).

Which binding signal does the source give for “CTTCTTCCACTTGAAGCTTTTTCTCTCTTGGTCTTATCCTCGGAGTCACCTAGTGCAG” here?
The binding signal was 9690 fluorescence intensity (a.u.).

Which binding signal does the source give for “GTTCCTTTCAGAAACTGGCATTCGAGTTTTGAGTTTCTCGCGGAGTCACCTAGTGCAG” here?
The binding signal was 8720 fluorescence intensity (a.u.).

Which binding signal does the source give for “GGGGAGGCGGGGTGGCGGGAGGGAAGGCGGCGGCGGCGCCCGGAGTCACCTAGTGCAG” here?
The binding signal was 12700 fluorescence intensity (a.u.).

“GAGTGGTGGAGGGTTGTGATTGGATGAGTAGTGGAGGTAGCGGAGTCACCTAGTGCAG” was tested. Which binding signal did it give?
The binding signal was 8760 fluorescence intensity (a.u.).

For “ATGCCGCTCTATCTCTCTCTCTCTCTCTCTCTCTCTCTCTCGGAGTCACCTAGTGCAG”, which binding signal is on record?
The binding signal was 9760 fluorescence intensity (a.u.).

“TAGCTCATTCATGCCTCCATCGGTTGACTTTTTTTTTCTACGGAGTCACCTAGTGCAG” was tested. Which binding signal did it give?
Its binding signal is 20500 fluorescence intensity (a.u.).

How did the binding signal turn out when “ACTGCCCTTATCATTTCCGATTCCGTTTCCGAGAAAATATCGGAGTCACCTAGTGCAG” was run?
The binding signal was 9240 fluorescence intensity (a.u.).

Which binding signal does the source give for “ATTTATTTTGGGATGGGGAGGGAGACAACTACAGTGTTTCCGGAGTCACCTAGTGCAG” here?
The binding signal was 18200 fluorescence intensity (a.u.).

With “CCAGGAGGGTGAGCTTGATGCAGGGGCGGGTGCGGGCGAGCGGAGTCACCTAGTGCAG” as the sequence, how does the binding signal read?
Its binding signal is 12500 fluorescence intensity (a.u.).

For “GGTTTCTTCTCATTCTTCTTTTTTTCCTTTTTTCTACACGCGGAGTCACCTAGTGCAG”, which binding signal is on record?
Its binding signal is 14000 fluorescence intensity (a.u.).

“TTTCTTGATTTGGTTGGGATTGGTTGTTCTTGGGCTTATCCGGAGTCACCTAGTGCAG” was tested. Which binding signal did it give?
Its binding signal is 18900 fluorescence intensity (a.u.).

With “GAACTAGTCCGCCTAATTGTTGGCTCTCTTATCTCTTCATCGGAGTCACCTAGTGCAG” as the sequence, how does the binding signal read?
Its binding signal is 12100 fluorescence intensity (a.u.).

With “GTTGACTTTTTTAAACATGTTGGACCGTTCGTCTTATTCACGGAGTCACCTAGTGCAG” as the sequence, how does the binding signal read?
The binding signal was 9150 fluorescence intensity (a.u.).

Which binding signal does the source give for “TGCCAGCACAAATCTCGAAGCACATCCAATGATCCAAGACCGGAGTCACCTAGTGCAG” here?
Its binding signal is 9540 fluorescence intensity (a.u.).

How did the binding signal turn out when “GCTCCACCTACTCCGCTCCCCTCTGCTCGGCTGCTCCCATCGGAGTCACCTAGTGCAG” was run?
Its binding signal is 8470 fluorescence intensity (a.u.).

For “GCATCGACCGCGCGCGTATACGTTAACGCTCACCTTTGTTCGGAGTCACCTAGTGCAG”, which binding signal is on record?
The binding signal was 9420 fluorescence intensity (a.u.).

With “CTGAACATGTTGTTCAGTTGGCCTCGTTTTCTCACCTTTGCGGAGTCACCTAGTGCAG” as the sequence, how does the binding signal read?
Its binding signal is 9320 fluorescence intensity (a.u.).

“TAATGTATGACGTCGTTGACTTTTTGTTAAACGTTTGATCCGGAGTCACCTAGTGCAG” was tested. Which binding signal did it give?
Its binding signal is 15600 fluorescence intensity (a.u.).

How did the binding signal turn out when “GATTGGTTGTTTGTTCTGTTTTGGACATGCTTGTTAATTACGGAGTCACCTAGTGCAG” was run?
Its binding signal is 17100 fluorescence intensity (a.u.).

“TCATGGGCGGGTTGAGCAATGTTTCTTGTGATTAGTCTCACGGAGTCACCTAGTGCAG” was tested. Which binding signal did it give?
The binding signal was 16300 fluorescence intensity (a.u.).

For “AGGATTCAATTTGGACTTTGGTGGAGGGGAGGGGCTGCTGCGGAGTCACCTAGTGCAG”, which binding signal is on record?
The binding signal was 22100 fluorescence intensity (a.u.).

How did the binding signal turn out when “TCTAGATTTATCCCCATTTTTGGCTGGGCCTTCTATTTAACGGAGTCACCTAGTGCAG” was run?
The binding signal was 8720 fluorescence intensity (a.u.).

“CACTATTCACGTTTAACGTTTGACCGTTCTTCTTATTTGACGGAGTCACCTAGTGCAG” was tested. Which binding signal did it give?
The binding signal was 10300 fluorescence intensity (a.u.).

For “CCGCCGCTACTCTCCATCATTTCAGTTTTCTCTCGAGTCACGGAGTCACCTAGTGCAG”, which binding signal is on record?
The binding signal was 10200 fluorescence intensity (a.u.).

Reference: article PMC7819943, “Rice protein-binding microarrays: a tool to detect cis-acting elements near promoter regions in rice”
